This is a sample that favours compounds with a hit; in the whole collection about 3.5% have one here.
GPR151 ag = activates the human receptor GPR151; PathHunter beta-arrestin GPR151 cells, luminescence; activation, % at 11.2 µM; 1% of 650,000 active; in the data active = activation above about 4.9%;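 also: 0% = median of compound wells and 100% = cells with positive control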
TEAD-YAP block = TEAD-YAP interaction inhibition; HEK-TIYL cells, TEAD-Gal4/YAP UAS-luciferase luminescence; inhibition, % at 9.12 µM; 1.4% of 640,000 active; AID 1259422; in the data active = inhibition above about 32%;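 also: 0% = median of test compound wells and 100% = reference inhibitor wells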
MITF primary = blocks human microphthalmia-associated transcription factor; O75030; AlphaScreen MITF homodimerization, bead proximity signal; inhibition, % at 2.6 µM; 0.91% of 650,000 active; AID 1259374; in the data active = inhibition above about 50%;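 also: 0% = vehicle wells with protein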
Target sequence (O75030 whole entry, looked up): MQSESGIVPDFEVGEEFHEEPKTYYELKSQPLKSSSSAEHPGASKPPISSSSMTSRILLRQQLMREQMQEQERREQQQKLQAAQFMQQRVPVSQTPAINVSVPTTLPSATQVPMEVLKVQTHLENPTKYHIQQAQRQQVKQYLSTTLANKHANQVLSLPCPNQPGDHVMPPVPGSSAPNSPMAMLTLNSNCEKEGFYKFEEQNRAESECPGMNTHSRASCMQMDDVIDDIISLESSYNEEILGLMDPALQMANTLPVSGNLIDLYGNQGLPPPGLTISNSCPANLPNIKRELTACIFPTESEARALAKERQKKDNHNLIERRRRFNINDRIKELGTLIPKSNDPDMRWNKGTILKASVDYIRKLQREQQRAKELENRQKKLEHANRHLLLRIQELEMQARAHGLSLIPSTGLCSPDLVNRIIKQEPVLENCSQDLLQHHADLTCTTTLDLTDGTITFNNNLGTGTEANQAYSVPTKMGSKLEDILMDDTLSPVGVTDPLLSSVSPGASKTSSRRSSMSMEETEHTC
FBW7 activator = human FBW7 E3 ligase activation, primary screen. Q969H0. AlphaScreen FBW7–phospho-cyclin E peptide binding, activator screen. normalized activity (activation), % at 26.1 µM. 0.13% of 650,000 active. AID 1259310; in the data active = normalized activity above about 1.9%;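 also: purified mutant Fbw7 with reduced substrate affinity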
MITF confirm = human MITF inhibition, confirmation | 16% of 4,700 active | AlphaScreen MITF homodimerization, biotin/His-MITF beads | shares compounds with MITF primary | inhibition, % at 2.6 µM;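 active = inhibition above a cutoff derived from the DMSO control wells, cut at about 28% in these data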;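 also: 0% = MITF dimer wells with DMSO only; inhibitors lower the bead chemiluminescence by keeping MITF from dimerizing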
AlphaScreen DR = optically interferes with AlphaScreen signal in dose response | shares compounds with MITF primary | IC50, µM | 6% of 480 active | AlphaScreen optical interference counterscreen, cell-free; call rule not given here
AlphaScreen intf2 = counter-screen: compounds optically interfering with AlphaScreen. shares compounds with MITF primary. LysRS AlphaScreen counterscreen, signal interference, triplicate. inhibition, % at 2.6 µM. 7.6% of 4,700 active. AID 1259376;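 active = inhibition above a cutoff derived from the DMSO control wells, cut at about 30% in these data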
The depositor's hits bear a star; / = no result shown.

SMILES	GPR151 ag	TEAD-YAP block	MITF primary	FBW7 activator	MITF confirm	AlphaScreen intf2	others
Cc1nc(SCC(=O)Nc2cccc(C(F)(F)F)c2)c2c3c(sc2n1)CCC3	-1	-9	74*	0	5	13
CCCCn1c(O)c(C=NCCc2c[nH]c3ccccc23)c(=O)[nH]c1=S	-1	7	-3	0	/	/
CC(C)Cc1nnc2sc(NC(=O)C(C)C)nn12	-1	0	3	0	/	/
Clc1ccc(OCCCCN2CCNCC2)c(Br)c1	-1	-5	79*	0	4	16
Cc1ccc(NC(=O)c2cc(Cl)c(Cl)cc2C(=O)O)c(C)c1	1	6	4	0	/	/
C=CCn1c(SCC(N)=O)nnc1-c1ccccc1C	0	4	11	0	/	/
CC(C)(C)C(=O)Nc1cccc(C(=O)Nc2ccc3c(c2)-c2cc(NC(=O)c4cccc(NC(=O)C(C)(C)C)c4)ccc2C3)c1	-1	1	0	0	/	/
COc1cc(C(=O)Nc2cccnc2)ccc1OCc1ccccc1Cl	0	-2	74*	0	-3	-2
CSc1nnc(CN2CCSCC2)n1C	-1	4	64*	0	-3	-5
Cc1nnc(N(CC2CCCO2)C(=O)c2ccno2)s1 (configuration not stated)	2	10	8	0	/	/
CCC(C)c1ccccc1OCCCNCCO (configuration not stated)	-2	13	59*	0	-6	-6
COc1ccc(CN2CCN(Cc3ccc(F)cc3)CC2)cc1OC	1	-3	26	0	/	/
Clc1ccc(-c2[nH]ncc2CNCc2cccnc2)cc1	1	4	58*	0	-9	-5
Cc1ccc(S(=O)(=O)Nc2ccc3c(c2)C(=O)NC3=O)c(C)c1	0	4	15	0	/	/
COc1cccc(-c2ncc3ccccn23)c1	-1	-58	68*	-1	14	32*
O=C(Nc1cccc(Br)c1)C(=O)N1CCCCC1	-5	-62	-12	0	/	/
Cc1ccnc(N2C3CCC2CC(O)(c2ccccc2)C3)n1 (configuration not stated)	-1	8	53*	0	12	13
COc1ccccc1/C=N/Nc1ccc(Cl)c(C(=O)O)c1	0	-42	-8	0	/	/
CC(C)(C)n1ncc2c(=O)n(CC(=O)Nc3ccccc3F)cnc21	0	25	15	0	/	/
Cc1ccc(S(=O)(=O)N(CC(=O)NCC2CCCO2)c2ccccc2Cl)cc1 (configuration not stated)	1	5	-19	0	/	/
Cc1cc(Nc2ccc(N3CCOCC3)cc2)nc(Nc2ncccn2)n1	0	7	7	0	/	/
COc1cccc(N(CC(=O)NC(C)C)S(=O)(=O)c2ccccc2)c1	3	-14	15	0	/	/
O=C(N/N=C/c1cc(Br)ccc1F)c1ccccc1O	-1	-76	-1	0	/	/
Cc1cccc(C(=O)Nc2c3c(nn2-c2ccc(F)cc2)CSC3)c1	2	-3	53*	0	35*	-3	AlphaScreen DR=>5.5
Cc1cc(NC(=O)C2CCN(C(=O)c3ccc(-n4cccc4)cc3)CC2)no1	0	-5	51*	0	47*	10	AlphaScreen DR=>6.5
SMILES	GPR151 ag	TEAD-YAP block	MITF primary	FBW7 activator	MITF confirm	AlphaScreen intf2	others
COc1ccc(OC)c(NC(=O)Nc2ccc(OC)c(OC)c2)c1	-1	-1	-4	1	/	/
COc1ccc(N2C(=O)NC3CC2(C)Oc2c(OC)cccc23)cc1 (configuration not stated)	0	10	4	0	/	/
Brc1ccc(CN2CCN(Cc3ccco3)CC2)cc1	-1	-4	86*	0	9	20
Cc1onc(-c2c(F)cccc2Cl)c1C(=O)OCC(=O)NC(=O)NC1CCCC1	3	8	4	0	/	/
O=[N+]([O-])c1ccccc1CN1CCCC1	1	-8	14	0	/	/
O=C(NC1CCCCC1)c1nn2c(c1Br)NC(c1cccs1)CC2C(F)(F)F (configuration not stated)	1	-1	60*	0	-9	-9
Cc1ccc(/C=C(\C#N)C(=O)Nc2c(Cl)cccc2Cl)o1	-2	-14	74*	0	5	18
C/C=C/c1ccc(OCC(O)CN2CCN(Cc3ccc4c(c3)OCO4)CC2)c(OC)c1 (configuration not stated)	2	6	64*	0	15	14
O=C(Nc1nc2ccc(Cl)cc2s1)c1cccc2ccccc12	0	-4	15	0	/	/
CC(C)c1ccc(CN[C@H]2C[C@H]3C(=O)N[C@@H](CCCCN)C(=O)N3C2)cc1	0	10	13	1	/	/
COc1cccc(CN2CCN(Cc3cccc(OC)c3OC)CC2)c1	0	-2	74*	0	17	19
C=CCNCCOc1ccc(C(C)(C)C)cc1C	1	10	51*	0	-12	5
Brc1ccc(Oc2ccc(Oc3ccc(Br)cc3)cc2)cc1	0	3	-1	0	/	/
CCc1ccc(-c2cc(C(=O)Nc3ccc(C(=O)OC)cc3)c3ccccc3n2)cc1	1	2	7	0	/	/
O=C(Nn1c(SCC(=O)N2CCN(c3ccccc3)CC2)nc2ccccc2c1=O)c1ccc(F)cc1	0	-11	23	1	/	/
Cc1ccccc1CN1CCN(Cc2ccco2)CC1	0	-10	72*	0	8	6
N#Cc1ccc(OCC(O)CNCCCN2CCCC2=O)cc1 (configuration not stated)	-1	-3	51*	0	-4	7
O=C(CN1CCc2ccccc2C1)Nc1ccc(C(=O)N2CCCCC2)cc1	2	-16	60*	0	11	19
O=[N+]([O-])c1cccc(CN2CCN(C3CC4CCC3C4)CC2)c1 (configuration not stated)	1	4	57*	0	27	17
CCCSc1nc2ccccc2c(=O)n1C1CCOC(C)(C)C1 (configuration not stated)	0	9	15	0	/	/
Cc1ccc(C)n1C(CC(=O)O)c1ccsc1 (configuration not stated)	1	4	80*	0	68*	11	AlphaScreen DR=>6.8
Cc1cc(OCCCN2CCN(C)CC2)ccc1C(C)C	2	2	56*	0	-3	4
COc1ccccc1C(=O)N1CCN(Cc2ccc3c(c2)OCO3)CC1	2	2	-5	0	/	/
CNCC(=O)Nc1c2c(nc3c1CCC3)CCCC2	0	0	61*	0	-2	-1
Cc1c(NC(=O)c2nn3c(c2Cl)NC(c2ccco2)CC3C(F)(F)F)c(=O)n(-c2ccccc2)n1C (configuration not stated)	4	4	-2	0	/	/
COc1ccccc1NC(=O)N1CCCC1C(=O)NCc1ccccc1Cl (configuration not stated)	-1	-2	73*	0	-3	9
O=C1CCCN1CCCNc1ccnc(N2CCOCC2)n1	-1	1	-9	0	/	/
CCCC(C)C(=O)Nc1ccccc1C (configuration not stated)	0	2	51*	1	1	9
